Assays:
Format in all cases: functional
[1] = target: Solute carrier family 2, facilitated glucose transporter member 1 (Homo sapiens) (UniProt P11166); assay: ST_JUDE_LEISH: Cytotoxicity at 2uM final concentration against transgenic Leishmania Mexicana promastigotes LmGLUT1 that are glucose transport deficient and complemented with the human glucose transporter GLUT1. Activity is measured by DNA content using SYBR green in vitro
[2] = target: Hexose transporter 1 (Plasmodium falciparum) (UniProt O97467); assay: ST_JUDE_LEISH: Cytotoxicity at 2uM final concentration against transgenic Leishmania Mexicana promastigotes LmPfHT that are glucose transport deficient and complemented with the Plasmodium falciparum hexose transporter. Activity is measured by DNA content using SYBR green in vitro
[3] = target: Glucose transporter (Leishmania mexicana) (UniProt O61059); assay: ST_JUDE_LEISH: Cytotoxicity at 2uM final concentration against transgenic Leishmania Mexicana promastigotes LmGT2 that are glucose transport deficient and complemented with the L. Mexicana glucose transporter 2. Activity is measured by DNA content using SYBR green in vitro

Sequence of Solute carrier family 2, facilitated glucose transporter member 1 (Homo sapiens) (P11166 whole entry): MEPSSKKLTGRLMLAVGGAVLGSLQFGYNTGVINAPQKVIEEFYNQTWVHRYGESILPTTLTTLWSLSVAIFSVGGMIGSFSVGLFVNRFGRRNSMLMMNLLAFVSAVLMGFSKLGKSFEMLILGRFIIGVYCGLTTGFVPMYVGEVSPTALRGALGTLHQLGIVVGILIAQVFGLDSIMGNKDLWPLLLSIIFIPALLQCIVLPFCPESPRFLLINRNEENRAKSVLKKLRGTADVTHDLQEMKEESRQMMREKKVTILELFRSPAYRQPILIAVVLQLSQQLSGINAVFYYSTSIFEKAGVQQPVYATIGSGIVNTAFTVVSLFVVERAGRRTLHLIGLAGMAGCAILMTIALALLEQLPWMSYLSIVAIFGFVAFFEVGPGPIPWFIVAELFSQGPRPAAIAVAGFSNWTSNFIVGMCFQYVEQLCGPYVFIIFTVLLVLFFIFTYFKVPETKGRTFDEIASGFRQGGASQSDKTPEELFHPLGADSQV

| SMILES | inhibition [1] | inhibition [2] | inhibition [3] |
| --- | --- | --- | --- |
| CCCCCN1CCCC(NS(=O)(=O)c2ccc(C(=O)Nc3ccc(C(F)(F)F)cc3)cc2)C1 (centres undefined) | 6.19% | 4.12% | 1.89% |
| COc1ccc(Nc2cc(C)nc(NCc3ccc4c(c3)OCO4)n2)cc1 | 5.82% | 4.09% | 1.69% |
| Cc1ccc(NC(=S)NC2CCN(CCCCCNC(=O)/C=C/c3ccc(Cl)c(Cl)c3)CC2)cc1Cl | -0.23% | -0.31% | -1.1% |
| Cc1cc(NC2CCN(CC3CCCCC3)C2)nc(Nc2ccc(Cl)cc2)n1 (centres undefined) | 3.89% | 3.7% | 2.63% |
| O=C(/C=C/c1ccc(Cl)c(Cl)c1)NCCCCCN1CCC(NC(=O)c2ccc(F)cc2)CC1 | 6.17% | 3.16% | 5.01% |
| O=C(COc1ccccc1)N(Cc1ccc(-c2ccc(CNC3Cc4ccccc4C3)cc2)cc1)C1CCNCC1 | 2.8% | 2.48% | 2.61% |
| O=C(NCCCCN1CCC(c2cccc3ccccc23)CC1)c1ccc(-c2ccc(C(F)(F)F)cn2)cc1 | 2.62% | 3.84% | 1.69% |
| Cc1cccc2nc(-c3cccc(-c4cccc(NC(=O)c5cn(C)c(=O)n5C)c4)c3)[nH]c12 | 1.98% | 1.44% | -0.64% |
| O=C(Nc1cccc(CN2CCCN(Cc3ncc[nH]3)CC2)c1)c1ccc2ccccc2c1 | -2.43% | -3.48% | 1.4% |
| COc1ccc(NC(=O)/C=C/c2ccccc2Cl)cc1OCCN1CCC(O)(c2ccc(Cl)c(C(F)(F)F)c2)CC1 | 11.2% | 8.47% | 7.73% |
| COc1cccc(NC(=O)c2nc(N3CCN(c4ccncc4)CC3)ccc2Cl)c1 | -1.23% | 1.65% | 0.29% |
| CS(=O)(=O)c1ccc(CCNCc2ccc(-c3ccc(CNC4CCN(Cc5ccccc5)CC4)cc3)nc2)cc1 | -0.83% | -1.16% | -2.69% |
| O=[N+]([O-])c1cccc(-c2nc3cc(C4=NC5CCCCC5N4)ccc3[nH]2)c1 (centres undefined) | 0.61% | 2.08% | 1.26% |
| c1ccc(-c2nc(Nc3ccncc3)sc2-c2ccccc2)cc1 | 4.18% | 4.94% | 1.21% |
| O=C(Nc1ccc(CN2CCN(S(=O)(=O)c3ccc(Cl)s3)CC2)cc1)c1cccs1 | 8.13% | 7.45% | 5.63% |
| CCCCCCN1CCC(NCc2ccc(C(F)(F)F)cc2)CC1 | 2.05% | 1.54% | 5.77% |
| OC(CNC1CCCCC1)Cn1c2ccccc2c2ccccc21 (centres undefined) | 9.36% | 7.72% | 3.35% |

| SMILES | inhibition [1] | inhibition [2] | inhibition [3] |
| --- | --- | --- | --- |
| c1ccc(C2CCC(N3CCC(N4CCN(c5ccccc5)CC4)CC3)CC2)cc1 (centres undefined) | 5.35% | 7.92% | 8.3% |
| CC(C)NC(=O)c1cccc(-c2cccc(OCCN3CCSCC3c3ccccc3)c2)c1 (centres undefined) | 10.4% | 9.35% | 8.53% |
| COc1ccc(C(=O)COc2cccc(/C=C/C(=O)O)c2)cc1OC | 0.26% | 0.15% | -0.23% |
| CN(Cc1cccc(F)c1)C1CCN(c2cc(NC(=O)c3ccc(F)cc3)ccn2)C1 (centres undefined) | 2.33% | -0.57% | 1.63% |
| N#Cc1ccc(CN2CCC(Oc3ccc(NC(=O)c4ccccc4)cc3Cl)CC2)cc1 | 0.83% | -1.16% | 1.28% |
| O=S(=O)(NCCN1CCCC1)c1ccc(-c2ccc(CNCc3ccsc3)cc2)cc1 | 13.4% | 6.54% | 5.55% |
| CCN(CC)CCOc1ccc(Nc2ncc3cc(-c4c(Cl)cccc4Cl)c(=O)n(C)c3n2)cc1 | 75.8% | 83.3% | 17.9% |
| CN1CCN(c2cccc(NC(=O)c3ccc(-c4ccc(C#N)cc4)cc3)c2)CC1 | 8.25% | 3.32% | 5.96% |
| O=C1OC2(CN1CC1CCN(Cc3ccc(O)cc3Cl)C1)c1ccccc1-c1ccccc12 (centres undefined) | 0.5% | -2.55% | 2.67% |
| COc1cccc(NC(=O)c2cc(C(=O)Nc3cccc(OC)c3)cc([N+](=O)[O-])c2)c1 | 2.37% | 3.98% | 1.08% |
| CC(C)CNCc1ccc(-c2ccc(CN(CCCN3CCN(C)CC3)C(=O)CCC3CCCC3)cc2)cc1 | 55.1% | 52% | 3.97% |
| Cc1cc(N[C@@H](Cc2ccccc2)C(=O)NCCOc2ccccc2)nc(NCCOc2ccccc2)n1 | 1.88% | 0.27% | 2.71% |
| Cc1ccc2[nH]c(C)cc(=NN=Cc3ccccc3F)c2c1 | 13.5% | 12.6% | 8.78% |
| CC(=O)Nc1ccc(CN2CCCN(c3cc(NC(=O)c4cccc(C)c4)ccn3)CC2)cc1 | 8.6% | 11.9% | 10.9% |
| Cc1ccc2c(c1)c(C1CCN(C(=O)c3ccc([N+](=O)[O-])o3)CC1)cn2C | 8.36% | 9.14% | 4.16% |
| COc1ccc2ncc(F)c([C@H](O)CN3CCC(NCc4ccc5c(c4)OCCO5)CC3)c2c1 | 4.19% | 2.23% | 1.28% |
